Measured values: PubChem BioAssay (Tox21)
Records with an inconclusive call do not appear. Activity calls are given as the source filed them. The call rests on the fitted dose curve; in most records, active means well fitted curve in the direction sought with a large enough effect in the repeat runs; inconclusive means weak or mixed curves; inactive means no such curve, though single readings can be large; an effect the other way counts as inactive or inconclusive.

Legend:
[1] = A CellTox Green Cytotoxicity Assay to monitor cytotoxicity in HEK293 cells - 40 hour (AID 1224871); further: nearly all actives have a fitted effect of over 45% in size
Summary of the method: (§1)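 Fluorescence from a DNA-binding dye excluded by viable cells was measured repeatedly in the same HEK293 wells (600 cells/well) during continuous compound exposure at 37 C. Each assay gives one read point: 0, 8, 16, 24, 32 or 40 h.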

[2] = qHTS RealTime-Glo MT Cell Viability Assay in HEK293 cells - 16 hour (AID 1224872); further: top concentration of the series differs between compounds; nearly all actives have a fitted effect of over 50% in size
Summary of the method: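 Viability tracked continuously by luminescence as live cells reduce a prosubstrate for NanoLuc; HEK293 cells preincubated 5 h, compound-treated at 37 C, and read at 0, 8, 16, 24, 32 and 40 h.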

[3] = qHTS RealTime-Glo MT Cell Viability Assay in HepG2 cells - 8 hour (AID 1224873); further: nearly all actives have a fitted effect of over 55% in size
Summary of the method: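 HepG2 cells (600/well) mixed with RealTime-Glo MT reagent, settled 5 h at 37 C/5% CO2 before compound addition. Nonlytic NanoLuc luminescence from viable-cell prosubstrate reduction read repeatedly during 40 h treatment at 37 C.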

[4] = qHTS RealTime-Glo MT Cell Viability Assay in HEK293 cells - 40 hour (AID 1224874); conditions: RealTime-Glo luminescence; max response: hits give low values; further: nearly all actives have a fitted effect of over 50% in size
Summary of the method: (§2)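 Luminescence, which tracks viable cell number through reduction of the prosubstrate to a NanoLuc substrate, was read over continuous 37 C culture. Cells (600/well) were premixed with reagent and rested 5 h before 23 nL of compound in DMSO was pinned.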

[5] = A CellTox Green Cytotoxicity Assay to monitor cytotoxicity in HEK293 cells - 24 hour (AID 1224875); further: series mostly up to about 77 µM; nearly all actives have a fitted effect of over 45% in size
Summary of the method: as §1

[6] = A CellTox Green Cytotoxicity Assay to monitor cytotoxicity in HepG2 cells - 16 hour (AID 1224876); further: nearly all actives have a fitted effect of over 45% in size
Summary of the method: (§3)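 Real-time cytotoxicity: fluorescence of a cell-impermeant cyanine dye binding DNA of dead HepG2 cells, measured repeatedly (0–40 h) during compound exposure at 37 C. Cells seeded 600/well with reagent, dosed after 5 h.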

[7] = qHTS RealTime-Glo MT Cell Viability Assay in HepG2 cells - 32 hour (AID 1224877); further: nearly all actives have a fitted effect of over 55% in size
Summary of the method: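 Viability was tracked continuously by NanoLuc luminescence from prosubstrate reduced by living HepG2 cells, at successive time points over 40 h of compound exposure. Cells with reagent were preincubated 5 h at 37 °C before compound addition.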

[8] = A CellTox Green Cytotoxicity Assay to monitor cytotoxicity in HepG2 cells - 24 hour (AID 1224878); further: nearly all actives have a fitted effect of over 45% in size
Summary of the method: as §3

[9] = A CellTox Green Cytotoxicity Assay to monitor cytotoxicity in HepG2 cells - 40 hour (AID 1224879); further: nearly all actives have a fitted effect of over 40% in size
Summary of the method: as §3

[10] = qHTS RealTime-Glo MT Cell Viability Assay in HEK293 cells - 0 hour (AID 1224880)
Summary of the method: as §2
On the % scale 0 is the no-effect control and ±100 the full control effect.

CN(C)CCCCCCN(C)C
inactive: Potency [1] | Potency [2] | outcome [3] | max response [4] -6% | outcome [5] | outcome [6] | Potency [7] | outcome [8] | Potency [9]

NC(CCC(=O)O)C(=O)O (stereo unspecified)
inactive: Potency [1] | Potency [2] | outcome [3] | max response [4] 16.4% | outcome [5] | outcome [6] | Potency [7] | outcome [8] | Potency [9]

CCO[Si](OCC)(OCC)c1ccccc1
inactive: Potency [1] | Potency [2] | outcome [3] | max response [4] 10.1% | outcome [5] | outcome [6] | Potency [7] | outcome [8]

CC/C=C\CCOC(C)OCC (stereo unspecified)
inactive: Potency [1] | Potency [2] | outcome [3] | max response [4] 3.36% | outcome [5] | outcome [6] | Potency [7] | outcome [8] | Potency [9] | Potency [10]

CC(=O)Nc1ccc(OCC(O)CNC(C)C)cc1 (stereo unspecified)
inactive: Potency [1] | Potency [2] | outcome [3] | max response [4] -1.7% | outcome [5] | outcome [6] | Potency [7] | outcome [8] | Potency [9]

CC(C#N)(CCC(=O)O)N=NC(C)(C#N)CCC(=O)O (stereo unspecified)
inactive: Potency [1] | Potency [2] | outcome [3] | max response [4] 3.09% | outcome [5] | outcome [6] | Potency [7] | outcome [8] | Potency [9] | Potency [10]

NO
inactive: Potency [1] | Potency [2] | outcome [3] | max response [4] -12.7% | outcome [5] | outcome [6] | Potency [7] | outcome [8] | Potency [9]

CCOC(=O)C1=NOC(c2ccccc2)(c2ccccc2)C1
inactive: Potency [1] | Potency [2] | outcome [3] | max response [4] 3.23% | outcome [5] | outcome [6] | Potency [7] | outcome [8] | Potency [9]

CC(=O)OCC(=O)[C@@]1(O)[C@H](C)C[C@H]2[C@@H]3CCC4=CC(=O)C=C[C@]4(C)[C@@]3(F)[C@@H](O)C[C@@]21C
inactive: Potency [1] | Potency [2] | outcome [3] | max response [4] 5.93% | outcome [5] | outcome [6] | Potency [7] | outcome [8] | Potency [9]

CO[Si](C)(OC)c1ccccc1
inactive: Potency [1] | Potency [2] | outcome [3] | max response [4] -2.44% | outcome [5] | outcome [6] | Potency [7] | outcome [8] | Potency [9]

CC12CCC(C(=O)C1=O)C2(C)C (stereo unspecified)
inactive: Potency [1] | Potency [2] | outcome [3] | max response [4] -1.01% | outcome [5] | outcome [6] | Potency [7] | outcome [8] | Potency [9]

CCCCc1nc(Cl)c(CO)n1Cc1ccc(-c2ccccc2-c2nn[nH]n2)cc1
inactive: Potency [1] | Potency [2] | outcome [3] | max response [4] -16.9% | outcome [5] | outcome [6] | Potency [7] | outcome [8] | Potency [9]

NS(=O)(=O)Cc1noc2ccccc12
inactive: Potency [1] | Potency [2] | outcome [3] | max response [4] 1.21% | outcome [5] | outcome [6] | Potency [7] | outcome [8] | Potency [9]

CC(C)CCCO
inactive: Potency [1] | Potency [2] | outcome [3] | max response [4] 9.91% | outcome [5] | outcome [6] | Potency [7] | outcome [8] | Potency [9]

CC(C)(C)C(=O)c1ccccc1
inactive: Potency [1] | Potency [2] | outcome [3] | max response [4] 0.84% | outcome [5] | outcome [6] | Potency [7] | outcome [8] | Potency [9]

C=CC(C)(CCC=C(C)C)OC(=O)CC (stereo unspecified)
inactive: Potency [1] | Potency [2] | outcome [3] | max response [4] -1.4% | outcome [5] | outcome [6] | Potency [7] | outcome [8] | Potency [9] | Potency [10]

CCC(=O)OCc1ccccc1
inactive: Potency [1] | Potency [2] | outcome [3] | max response [4] -6.18% | outcome [5] | outcome [6] | Potency [7] | outcome [8] | Potency [9] | Potency [10]

CNC(=O)Nc1ccc(Cl)c(Cl)c1
inactive: Potency [1] | Potency [2] | outcome [3] | max response [4] -26.8% | outcome [5] | outcome [6] | Potency [7] | outcome [8] | Potency [9] | Potency [10]

Cc1onc(-c2c(Cl)cccc2Cl)c1C(=O)Cl
inactive: Potency [1] | Potency [2] | outcome [3] | max response [4] 2.75% | outcome [5] | outcome [6] | Potency [7] | outcome [8] | Potency [9] | Potency [10]

CO[C@@]1(NC(=O)CSC[C@@H](N)C(=O)O)C(=O)N2C(C(=O)O)=C(CSc3nnnn3C)CS[C@@H]21
inactive: Potency [1] | Potency [2] | outcome [3] | max response [4] -2.75% | outcome [5] | outcome [6] | Potency [7] | outcome [8] | Potency [9] | Potency [10]

CCCC(C)C(=O)OCC (stereo unspecified)
inactive: Potency [1] | Potency [2] | outcome [3] | max response [4] -2.71% | outcome [5] | outcome [6] | Potency [7] | outcome [8] | Potency [9] | Potency [10]

CN1[C@@H]2CC[C@H]1CC(OC(=O)C(O)c1ccccc1)C2 (stereo partly specified)
inactive: Potency [1] | Potency [2] | outcome [3] | max response [4] 3.93% | outcome [5] | outcome [6] | Potency [7] | outcome [8] | Potency [9] | Potency [10]
